mHTT-CaM PPI inh: mHTT-calmodulin interaction abrogation. P42858. AlphaScreen His-mHTT/GST-CaM binding, luminescence. inhibition, % at 15 µM. hit rate 3.6% among 190,000. AID 1671202
Target sequence (P42858 whole entry, looked up, change not shown): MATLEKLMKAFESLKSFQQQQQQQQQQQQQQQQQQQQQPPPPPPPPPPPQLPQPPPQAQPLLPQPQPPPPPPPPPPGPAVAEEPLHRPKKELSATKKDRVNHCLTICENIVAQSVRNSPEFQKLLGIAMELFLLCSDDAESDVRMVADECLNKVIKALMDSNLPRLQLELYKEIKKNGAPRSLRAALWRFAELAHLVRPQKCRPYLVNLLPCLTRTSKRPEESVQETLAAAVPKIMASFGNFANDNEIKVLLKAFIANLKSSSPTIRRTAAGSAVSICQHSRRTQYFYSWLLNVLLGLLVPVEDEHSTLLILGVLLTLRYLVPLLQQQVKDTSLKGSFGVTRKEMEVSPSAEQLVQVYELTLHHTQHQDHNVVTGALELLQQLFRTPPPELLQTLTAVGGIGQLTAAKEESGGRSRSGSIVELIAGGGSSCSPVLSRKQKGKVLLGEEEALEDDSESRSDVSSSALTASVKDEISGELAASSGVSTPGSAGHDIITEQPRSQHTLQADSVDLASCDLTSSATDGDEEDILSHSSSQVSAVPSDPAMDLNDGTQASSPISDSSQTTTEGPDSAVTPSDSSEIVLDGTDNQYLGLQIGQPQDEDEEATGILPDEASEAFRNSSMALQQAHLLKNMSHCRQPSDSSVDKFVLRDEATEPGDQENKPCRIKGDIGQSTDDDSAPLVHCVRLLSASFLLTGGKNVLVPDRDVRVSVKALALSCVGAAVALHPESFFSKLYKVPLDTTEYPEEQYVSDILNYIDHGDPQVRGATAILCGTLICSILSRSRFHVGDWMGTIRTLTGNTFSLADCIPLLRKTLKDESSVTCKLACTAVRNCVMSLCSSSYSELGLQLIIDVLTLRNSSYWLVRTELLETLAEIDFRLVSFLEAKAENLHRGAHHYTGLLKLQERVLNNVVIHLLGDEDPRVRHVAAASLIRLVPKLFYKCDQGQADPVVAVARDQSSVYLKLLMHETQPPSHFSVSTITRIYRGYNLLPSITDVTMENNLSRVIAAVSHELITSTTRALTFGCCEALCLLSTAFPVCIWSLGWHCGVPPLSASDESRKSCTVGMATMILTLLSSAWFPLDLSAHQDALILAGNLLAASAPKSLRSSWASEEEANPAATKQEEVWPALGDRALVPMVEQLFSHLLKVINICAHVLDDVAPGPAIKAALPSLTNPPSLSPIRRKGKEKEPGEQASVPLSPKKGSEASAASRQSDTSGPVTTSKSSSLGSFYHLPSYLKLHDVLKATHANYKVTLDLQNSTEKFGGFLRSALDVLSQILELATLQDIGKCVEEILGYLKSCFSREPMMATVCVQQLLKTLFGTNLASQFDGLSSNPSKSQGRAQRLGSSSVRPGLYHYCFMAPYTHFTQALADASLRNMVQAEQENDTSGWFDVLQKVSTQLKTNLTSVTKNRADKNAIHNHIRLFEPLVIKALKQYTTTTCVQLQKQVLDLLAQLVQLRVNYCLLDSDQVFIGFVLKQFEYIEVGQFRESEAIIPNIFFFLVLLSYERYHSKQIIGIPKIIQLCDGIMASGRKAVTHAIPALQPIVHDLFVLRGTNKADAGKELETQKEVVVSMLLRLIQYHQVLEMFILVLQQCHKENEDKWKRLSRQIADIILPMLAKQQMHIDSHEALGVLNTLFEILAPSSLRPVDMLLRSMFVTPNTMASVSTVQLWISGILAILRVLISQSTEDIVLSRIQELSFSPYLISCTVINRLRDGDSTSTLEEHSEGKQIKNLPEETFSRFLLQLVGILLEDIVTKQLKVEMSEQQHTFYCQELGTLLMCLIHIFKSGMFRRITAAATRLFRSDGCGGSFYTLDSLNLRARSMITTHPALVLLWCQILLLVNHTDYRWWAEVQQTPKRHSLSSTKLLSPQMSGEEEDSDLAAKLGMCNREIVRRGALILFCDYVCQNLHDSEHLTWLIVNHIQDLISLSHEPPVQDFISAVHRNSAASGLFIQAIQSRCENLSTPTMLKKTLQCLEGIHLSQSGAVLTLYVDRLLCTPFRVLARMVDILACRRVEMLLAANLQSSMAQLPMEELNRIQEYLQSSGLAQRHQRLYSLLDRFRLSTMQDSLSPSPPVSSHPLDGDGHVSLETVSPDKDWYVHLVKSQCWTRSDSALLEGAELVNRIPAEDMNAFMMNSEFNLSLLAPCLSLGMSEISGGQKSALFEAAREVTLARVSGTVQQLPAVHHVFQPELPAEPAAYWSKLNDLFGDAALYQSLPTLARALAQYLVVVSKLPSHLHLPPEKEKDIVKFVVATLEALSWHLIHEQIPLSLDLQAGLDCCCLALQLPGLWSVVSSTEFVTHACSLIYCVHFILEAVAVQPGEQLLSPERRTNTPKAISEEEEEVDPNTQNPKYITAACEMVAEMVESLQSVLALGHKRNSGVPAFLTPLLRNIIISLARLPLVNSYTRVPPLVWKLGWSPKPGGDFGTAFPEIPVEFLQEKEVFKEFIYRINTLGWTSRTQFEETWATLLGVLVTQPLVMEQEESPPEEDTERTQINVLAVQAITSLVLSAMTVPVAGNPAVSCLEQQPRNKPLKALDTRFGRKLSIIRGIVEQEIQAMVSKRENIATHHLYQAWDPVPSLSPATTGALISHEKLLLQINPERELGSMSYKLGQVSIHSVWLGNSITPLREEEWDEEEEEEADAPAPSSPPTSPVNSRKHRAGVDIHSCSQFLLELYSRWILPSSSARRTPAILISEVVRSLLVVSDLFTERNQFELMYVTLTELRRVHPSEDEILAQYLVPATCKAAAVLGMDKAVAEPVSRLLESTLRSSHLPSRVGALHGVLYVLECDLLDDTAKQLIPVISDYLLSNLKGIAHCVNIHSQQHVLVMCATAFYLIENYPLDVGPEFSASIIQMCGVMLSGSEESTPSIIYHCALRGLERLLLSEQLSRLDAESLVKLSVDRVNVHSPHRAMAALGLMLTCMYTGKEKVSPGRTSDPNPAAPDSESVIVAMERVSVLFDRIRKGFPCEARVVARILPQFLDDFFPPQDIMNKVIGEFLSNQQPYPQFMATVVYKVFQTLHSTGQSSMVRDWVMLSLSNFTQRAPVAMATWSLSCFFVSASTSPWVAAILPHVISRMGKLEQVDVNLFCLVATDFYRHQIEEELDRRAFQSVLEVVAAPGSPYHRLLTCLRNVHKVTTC
Pf apPOL block: Pf-apPOL DNA polymerase inhibition; Recombinant Pf-apPOL, molecular beacon fluorescence, 1.5 h; inhibition, % at 10 µM; hit rate 0.25% among 210,000; AID 1794808
Each line names hits and unclear results; the compound was inactive in the other large screens. An excerpt weighted towards active compounds, which were near 3.5% of everything screened. Cut-off read from the data, not from the text of the source: active = inhibition above about 50%; inactive = the rest.

CCCc1ccc(S(=O)(=O)N2CCC(n3c(-c4ccoc4)nc4cccnc43)C2)cc1 (stereo unspecified)	none
O=C(O)CC(C(=O)O)c1c[nH]c2ccccc12 (stereo unspecified)	none
O=C1CC(Sc2ccccn2)C(=O)N1c1ccc(Br)cc1 (stereo unspecified)	none
CCOC(=O)C1=C(C)NC2=C(C(=O)c3ccccc32)C1c1ccc([N+](=O)[O-])cc1 (stereo unspecified)	none (no result: mHTT-CaM PPI inh)
Cc1cc(NC(=O)c2cccc([N+](=O)[O-])c2)no1	none
COc1ccc([C@H]2C[C@H](O)[C@@H](n3cc(COC(=O)c4ccccc4)nn3)CN2CC2CCCCC2)cc1	mHTT-CaM PPI inh 69
O=C1S/C(=C\c2ccc3c(c2)OCO3)C(=O)N1Cc1ccccc1Cl	none
O=S(=O)(Nc1ccccn1)c1ccc(Cl)cc1	none
Cc1ccc(C2=NN(C(=O)CCC(=O)O)C(c3ccc(Br)cc3)C2)cc1 (stereo unspecified)	Pf apPOL block 72
CCN1CCC2(CC1)N=C(c1ccccc1)CC(c1cc(Cl)ccc1O)N2 (stereo unspecified)	none
O=C(NCCO)C12CC3CC(CC(C3)C1)C2	none (no result: Pf apPOL block)
Cc1ccc(O)c(N=Nc2ccccc2)n1	none (no result: mHTT-CaM PPI inh)
COc1ccc(C(=O)C=Cc2cc(Br)cc3c2OCOC3)cc1	none
CC(C)(C)c1cc(CN2CCC(O)CC2)cc(C(C)(C)C)c1O	none
Oc1cccnc1N=Cc1cc(I)cc(I)c1O	mHTT-CaM PPI inh 90
O=C(C[n+]1cc(Br)cc2ccccc21)c1ccccc1	mHTT-CaM PPI inh 60
CN(C)c1ccc(C2CC(c3ccccc3)=NN2C(=O)c2ccc(F)cc2)cc1 (stereo unspecified)	none
Cc1cc(-c2ccc(/C=C/[N+](=O)[O-])o2)c([N+](=O)[O-])cc1C	mHTT-CaM PPI inh 65
O=C(Cc1nc(-c2ccccn2)n[nH]1)Nc1ccc(F)cc1F	mHTT-CaM PPI inh 97
O=C1CCCC(=O)N1c1ccc(N2CCN(c3cccc(C(F)(F)F)c3)CC2)c([N+](=O)[O-])c1	none
C[C@H]1[C@@H](c2ccccc2)Oc2c(Cl)cccc2S(=O)(=O)N1Cc1cccc(Cl)c1	mHTT-CaM PPI inh 59
COc1cc(C2C=C(c3ccc(Cl)cc3)Nc3ncnn32)cc(OC)c1OC (stereo unspecified)	mHTT-CaM PPI inh 76
COc1ccc(Nc2ncc3c(n2)CCN(Cc2ccc(N(C)C)cc2)C3)c(OC)c1	none
Cc1ccc(C2=NN(C(=O)CN3CCOCC3)C(c3ccccc3C)C2)c(C)c1 (stereo unspecified)	mHTT-CaM PPI inh 86.0
CCN(CC)CCNC(=O)c1ccc(N=Cc2cc(Cl)cc(Cl)c2O)cc1	none
CC(C)c1ccc(CNC(=O)C2CCc3sc(C(=O)N4CCOCC4)cc3C2)cc1 (stereo unspecified)	none
C=CCc1ccccc1OCC(O)CN1CCN(C)CC1 (stereo unspecified)	none
CN(C)c1ccc(N=C2C=CC(=O)C=C2)cc1	mHTT-CaM PPI inh 95 (no result: Pf apPOL block)
COc1cccc(CNc2ccc3c(c2)CCC3)c1	mHTT-CaM PPI inh 67.1
COc1ccc(C2=NOC(C(=O)Nc3ccc4c(c3)OCO4)C2)cc1OC (stereo unspecified)	mHTT-CaM PPI inh 55
Cc1ccccc1CN1C(=O)C(=O)c2ccccc21	none
O=C(O)C1Nc2c(Cl)cc(Cl)cc2C2C=CCC12 (stereo unspecified)	mHTT-CaM PPI inh 95 (no result: Pf apPOL block)
CC(=O)N1c2c(cc(Br)cc2S(=O)(=O)N2CCc3ccccc3C2)CC1C (stereo unspecified)	mHTT-CaM PPI inh 58
Cc1ccc(NC(=O)C2CCC(N3C(=O)c4ccccc4C3=O)CC2)cc1Cl (stereo unspecified)	none
O=C1N=C(N2CCCC2)S/C1=C/C=C/c1ccccc1	mHTT-CaM PPI inh 76.0
NC(=O)c1ccccc1NC(=O)c1csc(NC(=O)c2ccccc2)n1	none
O=C(CN1C(=O)C(c2ccc(Cl)cc2)=NC12CCCCC2)Nc1cccc(F)c1	mHTT-CaM PPI inh 76
Cc1ccc(C)n1-c1ccc(S(N)(=O)=O)cc1	mHTT-CaM PPI inh 74.9
COc1ccc(CNC(=O)C2CCN(c3nnc(-c4ccc(C)cc4)o3)CC2)cc1	none
CC(=O)c1cccc(Nc2nc(-c3ccccc3)cs2)c1	none
CC(=O)c1cccc(Nc2nc(-c3ccccn3)cs2)c1	mHTT-CaM PPI inh 86
O=[N+]([O-])c1cc(S(=O)(=O)NCc2ccccc2)ccc1N1CCOCC1	none
O=c1cc(CSc2ccccn2)c2ccc(O)cc2o1	none (no result: mHTT-CaM PPI inh)
CCOc1ccc(NC2=CC(=NS(=O)(=O)c3ccccc3)c3ccccc3C2=O)cc1	mHTT-CaM PPI inh 66.0
CCc1ccccc1N1CCN(C(=O)c2ccc(C(F)(F)F)cc2)C(C)C1=O (stereo unspecified)	none
COc1cc([N+](=O)[O-])ccc1-c1ccc(/C=C2\C(=O)ON=C2c2ccccc2)o1	none
O=C(NC1CCCCCC1)c1cc2cn(C3CC3)cc2s1	none

Bioassay records deposited in PubChem by University of Kansas High Throughput Screening Laboratory.
